The results in this text go back to PubChem BioAssay (EPA / NIEHS).

Records with an inconclusive call do not appear. More than one record can exist for a structure, and the calls need not agree. Active and inactive are the calls of the source. Rule for the calls, unless noted: active = hit-call score of the fitted dose curve at least 0.9, where 1 is the maximum; inactive = score below 0.9.

In general, AC50 refers to the concentration giving half of the maximal activity seen.

Assay [1] is described as follows: ATG_TCF_b_cat_CIS: Attagene CIS-FACTORIAL HepG2 Assay for human T-Cell-Factor with beta-catenin (TCF/b-cat) (AID 2282965). As to conditions: HepG2 TCF/beta-catenin cis-reporter transcription, actives raise or lower the signal. In short, it runs like this: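 Endogenous transcription factor activity is captured through cis-promoter reporter constructs transiently introduced into human HepG2 liver cells. Induced reporter mRNA is measured after 24 h and fitted bidirectionally relative to DMSO.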

Assay [2] in a line: ATG_TAL_CIS: Attagene CIS-FACTORIAL HepG2 Assay for human TAL Basal Promoter (AID 2282966).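 Note: background control endpoint measuring basal TAL promoter reporter mRNA not a specific factor.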 As to conditions: HepG2 Attagene cis-factorial TAL promoter reporter; actives raise or lower the signal. In short, it runs like this:
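Steps: transfect HepG2 with multiple reporter transcription units; dose 24 h; isolate RNA, reverse-transcribe, PCR-amplify, label with 6-FAM, digest with HpaI; resolve by capillary electrophoresis. Bidirectional fitting against DMSO baseline.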

The nature of assay [3]: ATG_VDRE_CIS: Attagene CIS-FACTORIAL HepG2 Assay for human Vitamin D Receptor Element (VDRE) (AID 2282968). To be noted: HepG2 VDRE cis-reporter transcription, actives raise or lower the signal. In short, it runs like this: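 In transiently transfected HepG2 liver cells, gain or loss of reporter mRNA after 24 h exposure is scored relative to DMSO, using fluorescence detection by capillary electrophoresis of RT-PCR products.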

The target in assay [4] is Estrogen receptor (Homo sapiens) (UniProt P03372). The experiment in a line: ATG_ERa_TRANS: Attagene TRANS-FACTORIAL HepG2 Assay for human Estrogen Receptor alpha (ERa) (AID 2282970; active = hit-call score of the fitted dose curve at least 0.9, where 1 is the maximum). As to conditions: HepG2 Attagene TRANS ERa GAL4 reporter, mRNA. Put shortly: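 Multiplexed cell-based reporter format in HepG2: chimeric ERa-Gal4 protein drives GAL4-UAS reporter transcription. Fluorescent reporter mRNA quantified by capillary electrophoresis 24 hours after dosing; endpoint fitted as signal gain against DMSO.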

Assay [5] concerns the target X-box-binding protein 1 (Homo sapiens) (UniProt P17861). The experiment in a line: ATG_Xbp1_CIS: Attagene CIS-FACTORIAL HepG2 Assay for human X-box Binding Protein 1 (XBP1) (AID 2282972). To be noted: HepG2 XBP1 cis-element reporter, Attagene multiplex; actives raise or lower the signal. Put shortly: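 HepG2 cells transiently transfected with cis-regulated multiple reporter transcription units; endogenous transcription factor activity measured 24 hours after chemical dosing. Reporter mRNA quantified by RT-PCR, 6-FAM primer extension, HpaI digestion and capillary electrophoresis; bidirectional fitting versus DMSO.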

The target of assay [6] is Bile acid receptor (Homo sapiens) (UniProt Q96RI1). Nature of the assay: ATG_FXR_TRANS: Attagene TRANS-FACTORIAL HepG2 Assay for Farnesoid X Receptor (FXR) (AID 2282979; active = hit-call score of the fitted dose curve at least 0.9, where 1 is the maximum;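 note: hits raise reporter mRNA above DMSO so AC50 marks FXR activation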). As to conditions: HepG2 Attagene TRANS FXR-GAL4 reporter transcription. In short, it runs like this:
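After 24 h chemical treatment of transfected HepG2 cells, GAL4-UAS reporter transcripts driven by an exogenous FXR-GAL4 fusion were measured by RT-PCR and capillary electrophoresis. Increases over DMSO were fitted.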

Assay [7] is described as follows: ATG_M_06_TRANS: Attagene TRANS-FACTORIAL HepG2 Assay for M06 Transcription Factor (Internal Marker) (AID 2282983; active = hit-call score of the fitted dose curve at least 0.9, where 1 is the maximum;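 note: reporter transcript level by RT-PCR then capillary electrophoresis fluorescence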). To be noted: HepG2 Attagene TRANS M06 internal marker reporter. Put shortly: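 Internal-marker background readout from a multiplexed TRANS reporter system in HepG2; 24 h dosing; mRNA induction quantified by RT-PCR plus capillary electrophoresis fluorescence; DMSO as negative control and baseline.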

Assay [8] has as its target Transcriptional activator Myb (Homo sapiens) (UniProt P10242). The experiment in a line: ATG_Myb_CIS: Attagene CIS-FACTORIAL HepG2 Assay for human Myeloblastosis (Myb) Proto-Oncogene Transcription Factor (AID 2282986). As to conditions: HepG2 Attagene CIS-FACTORIAL Myb reporter transcription; actives raise or lower the signal. Put shortly: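 Fluorescence signals from capillary electrophoresis of RT-PCR-amplified reporter cDNA give the read-out. Cells: HepG2 transfected with multiple cis-regulated reporter units. Exposure lasts 24 hours; DMSO defines baseline for gain or loss of signal.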

The target in assay [9] is Nuclear respiratory factor 1 (Homo sapiens) (UniProt Q16656). Nature of the assay: ATG_NRF1_CIS: Attagene CIS-FACTORIAL HepG2 Assay for human Nuclear Respiratory Factor 1 (NRF1) Orphan Gene (AID 2282987). To be noted: HepG2 NRF1 cis-element reporter, Attagene multiplex; actives raise or lower the signal. Put shortly: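 Transcriptional reporter readout, one component of a 52-endpoint multiplexed HepG2 panel. Exposure 24 h; mRNA detected via RT-PCR and fluorescent capillary electrophoresis; fitting in both directions against DMSO.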

The nature of assay [10]: ATG_TGFb_CIS: Attagene CIS-FACTORIAL HepG2 Assay for human Transforming Growth Factor (TGF) (AID 2282967). As to conditions: HepG2 Attagene CIS TGFb reporter, mRNA transcription; actives raise or lower the signal. In short, it runs like this:
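HepG2 cells transiently transfected with cis-promoter-driven multiplexed reporter units; 24 h compound exposure. Reporter mRNA measured by RT-PCR, 6-FAM labeling, HpaI digestion and capillary electrophoresis; bidirectional fit versus DMSO baseline.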

For assay [11], the target named is Steroid hormone receptor ERR1 (Homo sapiens) (UniProt P11474). Nature of the assay: ATG_ERRa_TRANS: Attagene TRANS-FACTORIAL HepG2 Assay for human Estrogen-Related Receptor alpha (ERRa) (AID 2282971; active = hit-call score of the fitted dose curve at least 0.9, where 1 is the maximum). To be noted: HepG2 Attagene TRANS reporter, ERRa transactivation. Put shortly:
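Signal gain relative to DMSO for an ERRa-Gal4 chimeric receptor, read as reporter mRNA by RT-PCR/capillary electrophoresis. Human HepG2 liver cells, transient multiplex reporter transfection, 24 h chemical exposure.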

The nature of assay [12]: ATG_M_19_TRANS: Attagene TRANS-FACTORIAL HepG2 Assay for M19 Transcription Factor (Internal Marker) (AID 2282974; active = hit-call score of the fitted dose curve at least 0.9, where 1 is the maximum). As to conditions: HepG2 Attagene TRANS-FACTORIAL M19 internal marker reporter. Put shortly: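 Measured here: internal-marker reporter transcript from HepG2 cells transfected with MRTUs, harvested at 24 h. cDNA PCR products were 6-FAM labelled by primer extension, cut with HpaI for 2 h at 37 C, and resolved by CE.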

Assay [13] can be described thus: ATG_GAL4_TRANS: Attagene TRANS-FACTORIAL HepG2 Assay for GAL4 (Internal Marker) (AID 2282976; active = hit-call score of the fitted dose curve at least 0.9, where 1 is the maximum). As to conditions: HepG2 Attagene TRANS GAL4 internal marker reporter. Put shortly: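 Liver HepG2 line bearing multiplexed GAL4-UAS reporter constructs; 24 h chemical treatment. Transcripts were quantified as fluorescent fragments on capillary electrophoresis after RT-PCR and HpaI cut, with activity fitted upward from DMSO.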

Assay [14] deals with Oxysterols receptor LXR-beta (Homo sapiens) (UniProt P55055). Nature of the assay: ATG_LXRb_TRANS: Attagene TRANS-FACTORIAL HepG2 Assay for human Liver X Receptor beta (LXRb) (AID 2282981; active = hit-call score of the fitted dose curve at least 0.9, where 1 is the maximum). As to conditions: HepG2 Attagene TRANS GAL4-LXRb reporter, mRNA. In short, it runs like this:
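Cells: HepG2, transiently transfected with GAL4-UAS reporter units plus LXRb-Gal4 fusion. Treatment: 24 h. Detection: reporter mRNA by RT-PCR, 6-FAM labelling, HpaI digestion, capillary electrophoresis.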

Assay [15] can be described thus: ATG_M_32_TRANS: Attagene TRANS-FACTORIAL HepG2 Assay for M32 Transcription Factor (Internal Marker) (AID 2282984; active = hit-call score of the fitted dose curve at least 0.9, where 1 is the maximum;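 note: transcript level of a background control reporter unit measured by RT-PCR and capillary electrophoresis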). As to conditions: HepG2 Attagene TRANS M32 internal marker reporter. In short, it runs like this: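 Using transiently transfected HepG2 cells exposed to test chemicals for 24 h, reporter transcripts are converted to labelled cDNA fragments and quantified by capillary electrophoresis. DMSO defines the activity baseline.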

In assay [16] the target is Nuclear receptor subfamily 4 group A member 2 (Homo sapiens) (UniProt P43354). The experiment in a line: ATG_NURR1_TRANS: Attagene TRANS-FACTORIAL HepG2 Assay for human Nuclear Receptor Related Protein 1 (NURR1) (AID 2282985; active = hit-call score of the fitted dose curve at least 0.9, where 1 is the maximum). As to conditions: HepG2 Attagene TRANS reporter, mRNA readout. In short, it runs like this: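 Cells: HepG2, transiently transfected. Exposure: 24 h. Detection: fluorescence of labelled RT-PCR products separated by capillary electrophoresis; upward fit versus DMSO.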

The target in assay [17] is Hepatocyte nuclear factor 4-alpha (Homo sapiens) (UniProt P41235). The experiment in a line: ATG_HNF4a_TRANS: Attagene TRANS-FACTORIAL HepG2 Assay for human Hepatocyte Nuclear Factor 4 alpha (HNF4a) (AID 2282982; active = hit-call score of the fitted dose curve at least 0.9, where 1 is the maximum). To be noted: HepG2 HNF4a transactivation reporter, mRNA readout. Put shortly: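 Transfected HepG2 reporter cells are dosed for 24 h; reporter RNA is reverse-transcribed, amplified, fluorescently labelled and HpaI-digested before CE sizing. Positive-direction fit against DMSO.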

Assay [18] concerns the target Nuclear receptor subfamily 1 group I member 3 (Homo sapiens) (UniProt Q14994). Nature of the assay: ATG_CAR_TRANS: Attagene TRANS-FACTORIAL HepG2 Assay for human Constitutive Androstane Receptor (CAR) (AID 2282969; active = hit-call score of the fitted dose curve at least 0.9, where 1 is the maximum;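 note: activators raise reporter mRNA above DMSO so AC50 marks induction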). To be noted: HepG2 Attagene TRANS-FACTORIAL CAR reporter. In short, it runs like this: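 Readout is reporter mRNA induction, quantified by fluorescent primer extension and capillary electrophoresis after RT-PCR. Cells were HepG2 transiently carrying chimeric NR-Gal4 constructs with GAL4-UAS reporters, treated for 24 h; activity scored upward from DMSO.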

Transcriptional activator Myb (Homo sapiens), sequence (P10242 whole entry, looked up): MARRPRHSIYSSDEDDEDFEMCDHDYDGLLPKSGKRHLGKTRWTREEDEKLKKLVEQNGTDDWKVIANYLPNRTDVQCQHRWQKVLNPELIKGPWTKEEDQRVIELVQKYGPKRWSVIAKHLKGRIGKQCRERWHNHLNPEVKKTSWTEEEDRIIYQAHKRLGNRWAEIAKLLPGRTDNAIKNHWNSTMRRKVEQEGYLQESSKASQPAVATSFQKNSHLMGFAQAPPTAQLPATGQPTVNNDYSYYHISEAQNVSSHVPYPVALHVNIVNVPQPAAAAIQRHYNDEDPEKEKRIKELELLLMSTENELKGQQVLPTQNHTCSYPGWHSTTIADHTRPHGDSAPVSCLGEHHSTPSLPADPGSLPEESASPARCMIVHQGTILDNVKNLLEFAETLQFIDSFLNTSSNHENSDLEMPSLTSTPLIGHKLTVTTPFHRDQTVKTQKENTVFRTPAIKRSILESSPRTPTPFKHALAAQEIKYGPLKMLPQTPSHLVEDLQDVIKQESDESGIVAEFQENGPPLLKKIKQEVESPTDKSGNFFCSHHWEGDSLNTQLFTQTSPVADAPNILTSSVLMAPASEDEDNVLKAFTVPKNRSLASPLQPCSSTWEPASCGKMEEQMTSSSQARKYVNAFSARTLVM
Nuclear respiratory factor 1 (Homo sapiens), sequence (Q16656 whole entry, looked up): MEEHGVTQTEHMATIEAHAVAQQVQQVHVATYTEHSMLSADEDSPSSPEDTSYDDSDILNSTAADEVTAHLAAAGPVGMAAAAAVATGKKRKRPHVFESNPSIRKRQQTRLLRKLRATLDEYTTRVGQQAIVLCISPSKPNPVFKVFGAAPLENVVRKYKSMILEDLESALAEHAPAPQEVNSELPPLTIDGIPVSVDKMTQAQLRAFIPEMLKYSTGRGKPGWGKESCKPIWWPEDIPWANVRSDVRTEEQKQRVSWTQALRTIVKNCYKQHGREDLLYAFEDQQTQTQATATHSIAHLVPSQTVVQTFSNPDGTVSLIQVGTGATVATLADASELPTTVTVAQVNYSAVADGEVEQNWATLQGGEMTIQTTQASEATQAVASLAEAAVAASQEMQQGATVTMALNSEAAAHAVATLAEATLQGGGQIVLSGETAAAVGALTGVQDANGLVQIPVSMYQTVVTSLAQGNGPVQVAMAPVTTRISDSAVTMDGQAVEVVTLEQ
X-box-binding protein 1 (Homo sapiens), sequence (P17861 whole entry, looked up): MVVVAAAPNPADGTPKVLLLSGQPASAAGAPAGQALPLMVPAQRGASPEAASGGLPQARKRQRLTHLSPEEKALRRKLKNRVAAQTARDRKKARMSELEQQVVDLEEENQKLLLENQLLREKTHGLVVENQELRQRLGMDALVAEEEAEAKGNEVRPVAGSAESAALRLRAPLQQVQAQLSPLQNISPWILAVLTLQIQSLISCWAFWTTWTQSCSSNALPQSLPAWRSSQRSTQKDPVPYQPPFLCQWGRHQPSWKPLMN
Bile acid receptor (Homo sapiens), sequence (Q96RI1 whole entry, looked up, the tested form may be a part): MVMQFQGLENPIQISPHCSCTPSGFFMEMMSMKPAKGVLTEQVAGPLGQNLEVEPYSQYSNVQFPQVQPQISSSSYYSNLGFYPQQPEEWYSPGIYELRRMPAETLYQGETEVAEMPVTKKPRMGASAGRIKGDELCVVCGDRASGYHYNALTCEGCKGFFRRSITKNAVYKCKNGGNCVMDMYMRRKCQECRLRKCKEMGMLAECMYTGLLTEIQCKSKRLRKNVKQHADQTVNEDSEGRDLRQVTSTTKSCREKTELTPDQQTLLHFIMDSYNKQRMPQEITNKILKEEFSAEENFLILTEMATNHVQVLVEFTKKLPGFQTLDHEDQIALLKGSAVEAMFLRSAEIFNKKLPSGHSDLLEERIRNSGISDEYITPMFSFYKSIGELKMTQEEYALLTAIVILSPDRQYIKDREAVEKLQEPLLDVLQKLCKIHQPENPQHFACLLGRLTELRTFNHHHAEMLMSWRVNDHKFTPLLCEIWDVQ
Nuclear receptor subfamily 4 group A member 2 (Homo sapiens), sequence (P43354 whole entry, looked up): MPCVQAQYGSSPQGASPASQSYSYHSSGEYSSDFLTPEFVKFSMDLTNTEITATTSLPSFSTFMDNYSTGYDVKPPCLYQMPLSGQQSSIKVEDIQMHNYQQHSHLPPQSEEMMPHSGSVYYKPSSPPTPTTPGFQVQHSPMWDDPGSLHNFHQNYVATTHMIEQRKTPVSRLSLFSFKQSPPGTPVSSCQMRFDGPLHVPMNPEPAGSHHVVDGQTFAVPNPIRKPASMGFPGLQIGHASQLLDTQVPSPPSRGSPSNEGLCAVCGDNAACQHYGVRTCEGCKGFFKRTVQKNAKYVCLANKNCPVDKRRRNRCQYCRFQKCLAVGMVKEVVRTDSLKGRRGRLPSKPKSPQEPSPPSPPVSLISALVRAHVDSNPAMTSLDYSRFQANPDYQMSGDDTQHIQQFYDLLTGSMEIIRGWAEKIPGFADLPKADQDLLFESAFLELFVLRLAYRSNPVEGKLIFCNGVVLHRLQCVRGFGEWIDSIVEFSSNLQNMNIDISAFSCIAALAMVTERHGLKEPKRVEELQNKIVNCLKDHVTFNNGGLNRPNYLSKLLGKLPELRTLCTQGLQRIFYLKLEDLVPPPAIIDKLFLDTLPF
Estrogen receptor (Homo sapiens), sequence (P03372 whole entry, looked up, the tested form may be a part): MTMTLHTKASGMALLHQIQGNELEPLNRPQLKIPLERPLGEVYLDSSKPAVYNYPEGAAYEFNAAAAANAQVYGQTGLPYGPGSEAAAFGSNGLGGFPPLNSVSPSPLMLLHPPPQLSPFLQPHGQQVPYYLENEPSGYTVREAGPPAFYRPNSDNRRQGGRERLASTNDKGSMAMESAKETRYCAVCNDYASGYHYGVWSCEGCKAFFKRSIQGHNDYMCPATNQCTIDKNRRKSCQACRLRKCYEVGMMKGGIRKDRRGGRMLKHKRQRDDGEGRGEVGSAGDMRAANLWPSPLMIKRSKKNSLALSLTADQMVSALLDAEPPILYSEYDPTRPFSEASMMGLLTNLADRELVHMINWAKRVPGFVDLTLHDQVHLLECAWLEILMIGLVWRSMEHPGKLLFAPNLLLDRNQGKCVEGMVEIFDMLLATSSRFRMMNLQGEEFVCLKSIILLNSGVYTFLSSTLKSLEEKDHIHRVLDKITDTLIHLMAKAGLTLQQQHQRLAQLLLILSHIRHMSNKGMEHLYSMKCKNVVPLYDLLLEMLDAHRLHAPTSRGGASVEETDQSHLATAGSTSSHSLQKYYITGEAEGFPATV
Oxysterols receptor LXR-beta (Homo sapiens), sequence (P55055 whole entry, looked up, the tested form may be a part): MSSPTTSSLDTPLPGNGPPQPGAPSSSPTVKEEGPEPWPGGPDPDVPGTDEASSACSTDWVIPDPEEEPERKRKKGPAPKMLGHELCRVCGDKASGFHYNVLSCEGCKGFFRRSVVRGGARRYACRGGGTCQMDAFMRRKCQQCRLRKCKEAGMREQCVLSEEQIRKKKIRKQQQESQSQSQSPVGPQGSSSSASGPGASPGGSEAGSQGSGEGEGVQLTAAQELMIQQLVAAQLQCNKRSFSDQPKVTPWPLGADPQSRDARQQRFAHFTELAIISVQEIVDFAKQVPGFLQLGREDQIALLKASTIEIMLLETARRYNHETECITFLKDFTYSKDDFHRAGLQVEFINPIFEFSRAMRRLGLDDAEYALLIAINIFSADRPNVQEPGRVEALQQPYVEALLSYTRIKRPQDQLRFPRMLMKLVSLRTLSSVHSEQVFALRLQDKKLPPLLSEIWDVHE
Steroid hormone receptor ERR1 (Homo sapiens), sequence (P11474 whole entry, looked up, the tested form may be a part): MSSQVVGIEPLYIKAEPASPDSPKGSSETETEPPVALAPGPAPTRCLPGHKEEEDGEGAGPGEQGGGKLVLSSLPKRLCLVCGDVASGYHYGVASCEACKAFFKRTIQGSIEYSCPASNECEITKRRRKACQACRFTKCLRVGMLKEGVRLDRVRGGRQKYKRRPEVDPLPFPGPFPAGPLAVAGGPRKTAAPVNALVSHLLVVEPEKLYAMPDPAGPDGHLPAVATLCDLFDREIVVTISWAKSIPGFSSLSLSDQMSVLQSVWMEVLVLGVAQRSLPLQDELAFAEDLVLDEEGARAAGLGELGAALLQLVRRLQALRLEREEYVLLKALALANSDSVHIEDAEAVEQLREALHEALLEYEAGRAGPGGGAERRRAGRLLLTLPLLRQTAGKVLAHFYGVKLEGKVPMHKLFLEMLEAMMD
Nuclear receptor subfamily 1 group I member 3 (Homo sapiens), sequence (Q14994 whole entry, looked up, the tested form may be a part): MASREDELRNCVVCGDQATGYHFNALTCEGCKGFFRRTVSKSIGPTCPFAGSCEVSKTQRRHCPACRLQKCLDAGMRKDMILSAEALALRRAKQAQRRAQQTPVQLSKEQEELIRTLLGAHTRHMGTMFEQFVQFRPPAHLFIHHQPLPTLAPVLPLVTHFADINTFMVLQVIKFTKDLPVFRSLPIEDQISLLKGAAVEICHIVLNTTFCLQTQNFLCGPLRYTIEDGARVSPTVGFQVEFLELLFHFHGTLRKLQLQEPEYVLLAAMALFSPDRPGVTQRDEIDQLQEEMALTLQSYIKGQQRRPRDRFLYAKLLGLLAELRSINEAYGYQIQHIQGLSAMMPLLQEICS
Hepatocyte nuclear factor 4-alpha (Homo sapiens), sequence (P41235 whole entry, looked up): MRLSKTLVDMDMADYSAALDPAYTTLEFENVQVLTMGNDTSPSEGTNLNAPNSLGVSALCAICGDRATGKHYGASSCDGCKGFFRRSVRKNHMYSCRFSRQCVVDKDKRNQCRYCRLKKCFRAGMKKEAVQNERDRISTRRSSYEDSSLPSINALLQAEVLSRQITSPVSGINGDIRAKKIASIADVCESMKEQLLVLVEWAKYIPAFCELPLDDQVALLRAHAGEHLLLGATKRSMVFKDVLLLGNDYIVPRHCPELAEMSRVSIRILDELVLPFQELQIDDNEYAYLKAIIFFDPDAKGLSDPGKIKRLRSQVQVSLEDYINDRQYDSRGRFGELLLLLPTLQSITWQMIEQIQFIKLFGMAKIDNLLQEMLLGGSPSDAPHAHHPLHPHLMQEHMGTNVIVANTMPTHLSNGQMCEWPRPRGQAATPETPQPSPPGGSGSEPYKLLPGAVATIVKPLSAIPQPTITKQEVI

For `CC(C)(C)CC(C)(C)c1ccc(O)c(-n2nc3ccccc3n2)c1`, the compound was called inactive in assay [1], in assay [2], in assay [5], in assay [6], in assay [7] and in [8]. For the same compound, the call in [9] was inactive. In addition, the half-maximal activity concentration (AC50) in assay [3] was 6.7 µM (active); in [4] it was 26.8 µM (active).

Regarding `OC1CCC(C2CCCCC2)CC1` (stereo not drawn), the outcome in assay [1], in assay [2], in assay [10], in assay [3], in assay [11] and in [5] was inactive. Further, the call in assay [12], in [13], in assay [6], in assay [14], in [7] and in [15] was inactive. Further, the call in [16], in [8] and in [9] was inactive.

For `CCN(CC)CCNc1ccc(CNC=O)c2sc3ccc(OC)cc3c(=O)c12`, the compound was classed as inactive in assay [1], in assay [2], in assay [11], in [17], in assay [7] and in assay [15]. In addition, the outcome in assay [8] was inactive. In addition, the AC50 is 0.689 µM (active) in assay [3]; 1.05 µM (active) in assay [4]; 0.766 µM (active) in assay [5]; 3.36 µM (active) in assay [13]; 2.44 µM (active) in assay [6]; 1.57 µM (active) in [14]. Besides, the concentration at half-maximal activity (AC50) is 0.771 µM (active) in assay [16] and 1.04 µM (active) in assay [9].

As to `OCCC(F)(F)C(F)(F)C(F)(F)C(F)(F)C(F)(F)C(F)(F)F`, the outcome in assay [1], in [2], in assay [18], in assay [4], in [5] and in assay [13] was inactive. Moreover, the call in [6], in assay [14], in assay [7], in assay [15], in assay [16] and in [8] was inactive. In assay [9], the compound was classed as inactive. In addition, the concentration at half-maximal activity (AC50) in assay [5] is 134 µM (active).
